One assay deals with RARg homodimer (NR concentration 270 nM). Description: PBM binding z-score (relative to random genomic background probes); higher = stronger binding; sequences stand for … in GC…GCGATTGACAGCGTAGAATGAAGG
The essentials: (§1)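 Probes were double-stranded and carried 34-nt variable regions with direct-repeat seeds, single-nucleotide variants, half-site ablations and random human genomic background sequences, printed on custom Agilent 4×180K protein-binding microarrays. Arrays were incubated 1 h with ligand-free nuclear receptor dimers in PBS pH 7.4, 2% milk, 0.02% Triton X-100, 1 mM DTT, 0.2 mg/mL BSA and 0.4 mg/ml salmon testes DNA. Antibodies against each partner (one per run) detected binding, and scanned fluorescence was regression-normalized. Binding z-scores use the random background probes as reference.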
The sequence CGAACTAGGTCAGAACAGGACGGTGAAGGATGAT returned a PBM binding z-score of 3.17.

CCTATTAGTTGACCAAAAGGGCAACCGAAGCTCG returned a PBM binding z-score of 1.84.

As for ATATGTAGGTTACATCCGGGTCATTCCGGCTATG, the PBM binding z-score is 2.07.

For the sequence CCTACTGGGCCAAGATCATTGATCAGTCAAAGCA, the PBM binding z-score is -0.13.

Regarding TCATATAGGTAAAGGTAAAAGTCGAACGATATGA, the PBM binding z-score came to 0.679.

Consider ACAGACAGGTGATGACGGTAACTCAGGCTATCAT, for which the PBM binding z-score amounted to 0.261.

For ATCTCTATGTAAAGATAGTTCAGTGAATGCAAAT, the PBM binding z-score is 0.571.

In turn, CGAACTTGGTCAGAACAGGACAGTGAAGGATGAT returned a PBM binding z-score of 0.829.

Take CCTACTGGGCCATTCAGAGCTCATTGATCATATG: the PBM binding z-score was -0.184.

Consider TCATGTAGATCAATAGAGGTTAAGAAAGTGCGCT, for which the PBM binding z-score came to 0.576.

As for TGGCAAAGTTCAAAGGTAACGTAAGTATCCACAC, the PBM binding z-score amounted to 5.81.

GGAACAAGGGCAAAGTTGATAGCATCTGTCGACG: the PBM binding z-score worked out at 1.83.

Regarding GATACAGGGTCCAGGCCAGAGTACGCGTATTGAT, the PBM binding z-score is 0.255.

GGAACGAGGGCATTCGAGCTGATAGCATGGCGAT: the PBM binding z-score was determined as 1.2.

Turning to CGAACTAGGTCAGAACAGGACAGCGAAGGATGAT, the PBM binding z-score worked out at 3.18.

Take GCTTACGGGTCAAAGGTTATAGCATGAATAGAAT: the PBM binding z-score was determined as 4.71.

TGATATAGGTAAATGCTAGGTGAAAGTCCGATCT: the PBM binding z-score came to 0.33.

Regarding CCGAATGGGGCATAAGGTTACCATAAGCCAGCCC, the PBM binding z-score was found to be 1.03.

The sequence CCTGGGAGGACAACAGGAGGTCAGAGCTGCCAGA showed a PBM binding z-score of 3.6.

TCACATAGGTAATACAGGTGAAAGTCGGCATCTA returned a PBM binding z-score of 0.535.

CCTCGGAGGACAGAAGGTCAGAGTTGTCCGCTTT: the PBM binding z-score is 2.91.

ATCTCTAGGTAAAGTTCGGTGAAAGATCGATAGA gave a PBM binding z-score of 0.694.

Sequence CCGACTGTGGCAGAAAGGTTACCATACCATCCGG displayed a PBM binding z-score of 0.761.

For TCTAGTTGGTCAAAGGACACACACTCGAAATGCG, the PBM binding z-score came to 2.29.

With AATACAGGGTCACTAGGCTAGAGTAGGTACGAAT, the PBM binding z-score came to 5.26.

The sequence TGTGCTAGGTCAGTTGGTCAGCTAACGAGCTGCC registered a PBM binding z-score of 3.48.

In the case of ATATGTAGGTTATCGGGTCATCCAGTTTGCGCAT, the PBM binding z-score stood at 2.8.

Sequence CCTAGTTGGTCAGGAGGTCTCACACCGGATATGA came in with a PBM binding z-score of 0.718.

On to TCTTGTAGATCAATATAGGTTAAGAAAGTGCGCT, for which the PBM binding z-score is 0.586.

GTACCAAGGTGAATAGGCCGTTGATGAGTAGGCG yielded a PBM binding z-score of 0.694.

In turn, TCTGCTAGGGCAGTTGGTCAGCTAACGAGCTGCC displayed a PBM binding z-score of 0.49.

The sequence AGTCAAAATTCATCTAGGTAACGTAAGATATGCT returned a PBM binding z-score of 0.342.

Take CCAGACAGGTGAGAAGGTTACTCAGCCTCGATTA: the PBM binding z-score was 1.13.

AGTCAAAGTTCAGGACGAGGTAACATAAAGCACG registered a PBM binding z-score of 4.71.

As to TGAATGAGGTTAAAGATCAGGGACCGTGGCGTCG, the PBM binding z-score was found to be 0.948.

Regarding CAAAGTAGGTCAAAGGTCAAAGTCGAGCCAACCA, the PBM binding z-score was determined as 7.72.

With CCTTACGGGTCACTCCAGGTTATGGCATCGGAGT, the PBM binding z-score worked out at 4.54.

Sequence GCTTACGGGACAAAGGTTATAGCATGAATAGAAT came in with a PBM binding z-score of 1.27.

The sequence ACTATTAGTTGAGACGAGGGCAATCGATAGGTTG returned a PBM binding z-score of 0.973.

Regarding CTCGAAAGGTCCTGCTCAGGTGAGTATACCAAAC, the PBM binding z-score turned out to be 0.414.

In a further assay the test system is RXRa DBDmut IVT, anti-RXR (DBD mutation: RXRa K156A/R161A, NR concentration 90 nM). Described as above. In a few lines:
as §1
CGAACTAGGTCAGAACAGGACGGTGAAGGATGAT: the PBM binding z-score worked out at 0.53.

With CCTATTAGTTGACCAAAAGGGCAACCGAAGCTCG, the PBM binding z-score is 0.787.

Regarding ATATGTAGGTTACATCCGGGTCATTCCGGCTATG, the PBM binding z-score was determined as 1.21.

For CCTACTGGGCCAAGATCATTGATCAGTCAAAGCA, the PBM binding z-score was -0.666.

TCATATAGGTAAAGGTAAAAGTCGAACGATATGA: the PBM binding z-score turned out to be 0.705.

As for ACAGACAGGTGATGACGGTAACTCAGGCTATCAT, the PBM binding z-score was -0.0365.

In turn, ATCTCTATGTAAAGATAGTTCAGTGAATGCAAAT returned a PBM binding z-score of 0.0227.

Consider CGAACTTGGTCAGAACAGGACAGTGAAGGATGAT, for which the PBM binding z-score was -0.105.

As to CCTACTGGGCCATTCAGAGCTCATTGATCATATG, the PBM binding z-score stood at 0.0203.

On to TCATGTAGATCAATAGAGGTTAAGAAAGTGCGCT, for which the PBM binding z-score was determined as 1.27.

Sequence TGGCAAAGTTCAAAGGTAACGTAAGTATCCACAC showed a PBM binding z-score of 4.22.

Regarding GGAACAAGGGCAAAGTTGATAGCATCTGTCGACG, the PBM binding z-score worked out at 1.5.

In the case of GATACAGGGTCCAGGCCAGAGTACGCGTATTGAT, the PBM binding z-score was -0.135.

GGAACGAGGGCATTCGAGCTGATAGCATGGCGAT showed a PBM binding z-score of 2.72.

In turn, CGAACTAGGTCAGAACAGGACAGCGAAGGATGAT gave a PBM binding z-score of 0.432.

GCTTACGGGTCAAAGGTTATAGCATGAATAGAAT showed a PBM binding z-score of 2.42.

For the sequence TGATATAGGTAAATGCTAGGTGAAAGTCCGATCT, the PBM binding z-score was -0.331.

For the sequence CCGAATGGGGCATAAGGTTACCATAAGCCAGCCC, the PBM binding z-score is -0.221.

For the sequence CCTGGGAGGACAACAGGAGGTCAGAGCTGCCAGA, the PBM binding z-score was -0.219.

The sequence TCACATAGGTAATACAGGTGAAAGTCGGCATCTA came in with a PBM binding z-score of 1.35.

In turn, CCTCGGAGGACAGAAGGTCAGAGTTGTCCGCTTT returned a PBM binding z-score of 0.56.

Consider ATCTCTAGGTAAAGTTCGGTGAAAGATCGATAGA, for which the PBM binding z-score was determined as 0.694.

Take CCGACTGTGGCAGAAAGGTTACCATACCATCCGG: the PBM binding z-score was -0.111.

Sequence TCTAGTTGGTCAAAGGACACACACTCGAAATGCG displayed a PBM binding z-score of 1.09.

AATACAGGGTCACTAGGCTAGAGTAGGTACGAAT gave a PBM binding z-score of 2.71.

For TGTGCTAGGTCAGTTGGTCAGCTAACGAGCTGCC, the PBM binding z-score is -0.535.

For the sequence ATATGTAGGTTATCGGGTCATCCAGTTTGCGCAT, the PBM binding z-score is 1.33.

CCTAGTTGGTCAGGAGGTCTCACACCGGATATGA: the PBM binding z-score was -0.451.

TCTTGTAGATCAATATAGGTTAAGAAAGTGCGCT returned a PBM binding z-score of 1.31.

Regarding GTACCAAGGTGAATAGGCCGTTGATGAGTAGGCG, the PBM binding z-score is -0.306.

For TCTGCTAGGGCAGTTGGTCAGCTAACGAGCTGCC, the PBM binding z-score was -0.0574.

Regarding AGTCAAAATTCATCTAGGTAACGTAAGATATGCT, the PBM binding z-score came to 0.0782.

The sequence CCAGACAGGTGAGAAGGTTACTCAGCCTCGATTA gave a PBM binding z-score of 0.518.

Regarding AGTCAAAGTTCAGGACGAGGTAACATAAAGCACG, the PBM binding z-score was 3.19.

The sequence TGAATGAGGTTAAAGATCAGGGACCGTGGCGTCG came in with a PBM binding z-score of 0.631.

On to CAAAGTAGGTCAAAGGTCAAAGTCGAGCCAACCA, for which the PBM binding z-score came to 3.17.

CCTTACGGGTCACTCCAGGTTATGGCATCGGAGT gave a PBM binding z-score of 1.4.

GCTTACGGGACAAAGGTTATAGCATGAATAGAAT displayed a PBM binding z-score of 0.777.

ACTATTAGTTGAGACGAGGGCAATCGATAGGTTG yielded a PBM binding z-score of 0.801.

Regarding CTCGAAAGGTCCTGCTCAGGTGAGTATACCAAAC, the PBM binding z-score is -0.0806.

Source of the values: the supplement of paper PMC6555819.
